# Test results reported in PubChem BioAssay.
# Unmarked numbers belong to inactive results. For some assays here: Entries with a potency or affinity are not part of this list. Activity calls are given as the source filed them. Unless noted, no rule for the calls is given here.
# Experiments:
# [1] = antimalarial activity against Dd2 strain (AID 2302;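 active = growth inhibition above 50% at the single 2 µM test dose, taken to imply half-maximal potency below 2 µM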;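 also: 0% = DMSO untreated growth and 100% = chloroquine plus artemisinin killed control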); conditions: P. falciparum Dd2 in RBCs, LDH growth readout, 72 h; at 2 µM; hits give high values
# [2] = human hepatoma cell viability loss – ATP luminescence, cytotoxicity control for P. falciparum antimalarial project, primary screen (AID 2303;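 active = inhibition above 50%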;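 also: 0% = DMSO wells and 100% = digitonin-killed cells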); conditions: HepG2 viability, 24-48 h, at 10 µM, hits give high values
# [3] = molecular target: L-lactate dehydrogenase (Plasmodium falciparum (isolate CDC / Honduras)) (UniProt Q27743); experiment: PfLDH activity inhibition – cell lysate, 3D7 strain, counter-screen for P. falciparum growth inhibition project (AID 2304);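 also: 0% = vehicle and 100% = reference inhibitor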; conditions: P. falciparum 3D7 crude extract, LDH APAD/NBT absorbance; at 2 µM; hits give high values
# [4] = inhibition of 3D7 malaria parasite growth – strain 3D7 (AID 2306);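 also: 0% = DMSO wells and 100% = chloroquine plus artemisinin control wells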; conditions: P. falciparum 3D7 erythrocytic growth, LDH absorbance, 72 h; at 2 µM; hits give high values
# [5] = molecular target: Calcium-dependent protein kinase 1 (Plasmodium falciparum (isolate 3D7)) (UniProt P62344); experiment: PfCDPK1 kinase inhibitors, biochemical, TCAMS library (AID 1159585; cut-off not given, nearly all actives have IC50 up to about 0.98 µM;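 also: inhibitors leave more ATP so luminescence rises with inhibition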); conditions: recombinant PfCDPK1, Kinase-Glo ATP depletion luminescence
# [6] = molecular target: Plasmodium falciparum protein kinase 6 (PK6, PF3D7_1337100) (UniProt Q8IDW1); experiment: PfPK6 kinase inhibitors, biochemical, TCAMS library (AID 1159586); conditions: recombinant PfPK6, Kinase-Glo ATP depletion luminescence
# [7] = molecular target: Protein kinase 7 (PK7), Plasmodium falciparum 3D7 (PF3D7_0213400) (UniProt Q7YTF7); experiment: inhibition of Plasmodium PK7 catalytic activity – biochemical, TCAMS antimalarial set, Kinase-Glo luminescence (AID 1159587); conditions: recombinant PfPK7, Kinase-Glo ATP depletion luminescence
# [8] = molecular target: Calcium-dependent protein kinase 4 (Plasmodium falciparum (isolate 3D7)) (UniProt Q8IBS5); experiment: PfCDPK4 kinase inhibitors, biochemical, TCAMS library (AID 1159588; cut-off not given, nearly all actives have IC50 up to about 0.91 µM); conditions: recombinant PfCDPK4, Kinase-Glo ATP depletion luminescence
# Calcium-dependent protein kinase 4 (Plasmodium falciparum (isolate 3D7)), sequence (Q8IBS5 whole entry, looked up): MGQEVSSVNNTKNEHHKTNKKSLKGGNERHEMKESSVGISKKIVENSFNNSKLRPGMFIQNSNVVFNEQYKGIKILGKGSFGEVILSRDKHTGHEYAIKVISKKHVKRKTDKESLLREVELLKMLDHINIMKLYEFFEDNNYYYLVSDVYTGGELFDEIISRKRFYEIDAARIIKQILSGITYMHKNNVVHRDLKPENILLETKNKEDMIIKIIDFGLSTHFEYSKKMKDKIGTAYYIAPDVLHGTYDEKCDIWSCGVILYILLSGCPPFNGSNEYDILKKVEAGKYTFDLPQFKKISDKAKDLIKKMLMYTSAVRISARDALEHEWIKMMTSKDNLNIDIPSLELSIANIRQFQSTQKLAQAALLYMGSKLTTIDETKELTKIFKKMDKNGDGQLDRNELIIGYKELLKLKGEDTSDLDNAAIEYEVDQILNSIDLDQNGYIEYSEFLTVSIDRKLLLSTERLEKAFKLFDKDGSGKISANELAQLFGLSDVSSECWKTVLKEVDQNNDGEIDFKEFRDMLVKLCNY
# Calcium-dependent protein kinase 1 (Plasmodium falciparum (isolate 3D7)), sequence (P62344 whole entry, looked up): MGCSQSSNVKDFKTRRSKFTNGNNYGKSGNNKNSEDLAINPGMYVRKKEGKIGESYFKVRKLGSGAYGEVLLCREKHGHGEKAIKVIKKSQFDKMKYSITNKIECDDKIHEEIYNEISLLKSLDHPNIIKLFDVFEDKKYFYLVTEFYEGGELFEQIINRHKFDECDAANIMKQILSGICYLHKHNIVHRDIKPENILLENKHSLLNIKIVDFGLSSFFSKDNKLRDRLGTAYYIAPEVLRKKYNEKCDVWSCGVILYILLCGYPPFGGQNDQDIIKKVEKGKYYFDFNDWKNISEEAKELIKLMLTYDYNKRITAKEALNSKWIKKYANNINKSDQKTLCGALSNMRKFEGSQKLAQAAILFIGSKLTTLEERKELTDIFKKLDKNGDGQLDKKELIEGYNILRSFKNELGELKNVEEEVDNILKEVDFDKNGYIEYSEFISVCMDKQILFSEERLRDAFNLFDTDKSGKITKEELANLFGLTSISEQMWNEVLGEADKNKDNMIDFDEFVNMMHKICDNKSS
# Protein kinase 7 (PK7), Plasmodium falciparum 3D7 (PF3D7_0213400), sequence (Q7YTF7 1-343): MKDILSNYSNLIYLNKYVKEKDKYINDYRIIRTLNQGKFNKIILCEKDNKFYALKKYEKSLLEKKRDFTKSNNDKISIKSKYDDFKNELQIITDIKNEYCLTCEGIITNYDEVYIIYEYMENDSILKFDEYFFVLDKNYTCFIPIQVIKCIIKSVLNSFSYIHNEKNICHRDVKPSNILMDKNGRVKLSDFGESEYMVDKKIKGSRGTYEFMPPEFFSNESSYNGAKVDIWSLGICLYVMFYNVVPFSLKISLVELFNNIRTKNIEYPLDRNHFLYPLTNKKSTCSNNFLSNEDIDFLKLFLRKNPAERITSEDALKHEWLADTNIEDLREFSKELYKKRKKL
# Plasmodium falciparum protein kinase 6 (PK6, PF3D7_1337100), sequence (Q8IDW1 1-305): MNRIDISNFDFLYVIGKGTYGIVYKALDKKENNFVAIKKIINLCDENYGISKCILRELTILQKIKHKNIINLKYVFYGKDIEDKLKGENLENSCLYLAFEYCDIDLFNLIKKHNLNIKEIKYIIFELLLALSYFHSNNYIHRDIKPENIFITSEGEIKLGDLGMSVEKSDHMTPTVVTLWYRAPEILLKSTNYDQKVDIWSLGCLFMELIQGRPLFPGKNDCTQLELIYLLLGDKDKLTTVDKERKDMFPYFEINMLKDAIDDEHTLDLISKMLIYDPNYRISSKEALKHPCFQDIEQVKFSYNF
# L-lactate dehydrogenase (Plasmodium falciparum (isolate CDC / Honduras)), sequence (Q27743 whole entry, looked up): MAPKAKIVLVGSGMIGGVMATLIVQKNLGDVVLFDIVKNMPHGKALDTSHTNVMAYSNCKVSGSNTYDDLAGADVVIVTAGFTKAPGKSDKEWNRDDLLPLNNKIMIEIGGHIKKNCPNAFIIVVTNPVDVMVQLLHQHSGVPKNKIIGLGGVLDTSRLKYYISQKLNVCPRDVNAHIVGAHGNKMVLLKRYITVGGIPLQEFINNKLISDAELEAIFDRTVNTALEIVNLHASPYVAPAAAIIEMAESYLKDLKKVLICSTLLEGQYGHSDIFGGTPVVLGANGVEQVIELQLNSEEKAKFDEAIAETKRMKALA
SMILES,growth inhibition [1],inhibition [2],inhibition [3] [%],growth inhibition [4],outcome [5],outcome [6],outcome [7],outcome [8]
CCc1cn2c3c(cc(C(=O)N[C@@H](Cc4cccc(F)c4)[C@H](O)CNC4CC4)cc13)N(C)S(=O)(=O)CC2,98% (active),2%,1,98% (active),inactive,inactive,inactive,inactive
CC(C)c1ccc(-c2noc(SCC(=O)N3CCCCC3C)n2)cc1 (stereo not given),92% (active),21%,2,92% (active),inactive,inactive,inactive,inactive
CN(Cc1cccc(F)c1)C1CCN(c2cc(NC(=O)c3ccc(F)cc3)ccn2)CC1,36%,-3%,3,95% (active),inactive,inactive,inactive,inactive
COc1ccc2ncc(F)c(CCN3CCC(NCc4cnc5c(c4)NC(=O)CS5)CC3)c2c1,16%,16%,3,99% (active),inactive,inactive,inactive,inactive
c1cc(C2=N[C@H]3CCCC[C@@H]3N2)ccc1OCCCOc1ccc(C2=N[C@@H]3CCCC[C@H]3N2)cc1,64% (active),-7%,-3,99% (active),inactive,inactive,inactive,inactive
CCCCCCN1CCC(CNCc2cccc([N+](=O)[O-])c2)CC1,15%,16%,-1,95% (active),inactive,inactive,inactive,inactive
Cc1cc2nc(-c3ccc(C(=O)NCc4ccc(Cl)c(Cl)c4)cc3)[nH]c2cc1C,83% (active),6%,1,96% (active),inactive,inactive,inactive,inactive
CCN(CC)C(=O)c1cccc(/C=C/c2ccc(-c3c(C)[nH]c(C)c(Cl)c3=O)cc2)c1,96% (active),9%,6,96% (active),inactive,inactive,inactive,inactive
COc1ccc(COc2c(OC)cc(Cc3cnc(N)nc3N)cc2OC)cc1,23%,5%,1,90% (active),inactive,inactive,inactive,inactive
N=c1n(CCN2CCCCC2)c2ccccc2n1CC(=O)c1cccc([N+](=O)[O-])c1,0%,10%,-1,94% (active),inactive,inactive,inactive,inactive
Cc1cc(N2CCC(NS(=O)(=O)c3cccc4cccnc34)CC2)nc(Nc2cccc(C#N)c2)n1,87% (active),12%,-3,98% (active),inactive,inactive,inactive,inactive
COc1ccc2c(C)cc(NCCCN(C)C)nc2c1,19%,10%,3,95% (active),inactive,inactive,inactive,inactive
COc1ccc(CNCc2ccsc2)cc1-c1ccc(OC)c(S(=O)(=O)NCCN2CCCC2)c1,62% (active),18%,0,97% (active),inactive,inactive,inactive,inactive
CN(Cc1ccc(C#N)cc1)C1CCN(c2cc(NC(=O)c3cccc(F)c3)ccn2)CC1,-9%,9%,-2,83% (active),inactive,inactive,inactive,inactive
O=C(N[C@H]1CCN(Cc2ccc(OC3CCN(Cc4ccccc4)CC3)cc2)C1)c1ccc(Cl)c(Cl)c1,6%,37%,1,90% (active),inactive,inactive,inactive,inactive
CC(C)c1nc(N2CCN(C(=S)NCc3ccccc3)CC2)c(C#N)c2c1COC(C)(C)C2,100% (active),-7%,6,99% (active),inactive,inactive,inactive,inactive
CCN1CCCC1CNC(=O)c1cc2c(-c3ccc(Cl)cc3)nn(C)c2s1 (stereo not given),20%,27%,-9,96% (active),inactive,inactive,inactive,inactive
O=C(NCCCN1CCCC1=O)NCc1ccccc1,4%,8%,3,99% (active),inactive,inactive,inactive,inactive
CC1(CCc2ccccc2)N=C(Nc2ccc(Cl)cc2)N=C(N)C1c1ccc(Cl)c(Cl)c1 (stereo not given),98% (active),81% (active),-6,102% (active),inactive,inactive,inactive,inactive
Cc1cc2[nH]c(-c3ccc(C(=O)NCCCN4CCN(c5cccc(Cl)c5)CC4)cc3)nc2cc1Cl,73% (active),1%,6,98% (active),inactive,inactive,inactive,inactive

SMILES,growth inhibition [1],inhibition [2],inhibition [3] [%],growth inhibition [4],outcome [5],outcome [6],outcome [7],outcome [8]
Cc1csc(NC(=O)c2cn(-c3ccccc3)nc2-c2cccs2)n1,12%,-1%,4,95% (active),inactive,inactive,inactive,inactive
CN(C)CCOc1cc(NC(=O)Nc2cccc3c(-c4ccncc4)cccc23)ccc1I,28%,20%,0,100% (active),inactive,inactive,inactive,inactive
O=C(Cc1cccnc1)N(Cc1ccc(-c2ccc(CNCc3cccnc3)cn2)cc1)C1CCN(Cc2ccccc2)CC1,6%,8%,-3,93% (active),inactive,inactive,inactive,inactive
c1cc(CN2CCCCC2)cc(-c2ccc(-c3nc4ccccc4[nH]3)cc2)c1,88% (active),9%,-2,101% (active),inactive,inactive,inactive,inactive
Clc1cccc(C=NNc2nc(Nc3ccccc3)nc(Nc3ccccc3)n2)c1,15%,-5%,-4,92% (active),inactive,inactive,inactive,inactive
Cc1ccc(C2CCN(CCCCNC(=O)c3ccc(NC(=O)c4ccc(Cl)cc4)cc3)CC2)c(OCC2CC2)c1,95% (active),63% (active),0,101% (active),inactive,inactive,inactive,inactive
COc1ccc2nccc([C@@H](O)CN3CCC(NCCOc4ccccc4[N+](=O)[O-])CC3)c2c1,98% (active),4%,-2,100% (active),inactive,inactive,inactive,inactive
Cc1cnc(CN(Cc2ccc(-c3ccc(CNCCc4ccc(S(C)(=O)=O)cc4)cn3)cc2)C(=O)c2ccc([N+](=O)[O-])c(C)c2)cn1,15%,-4%,4,93% (active),inactive,inactive,inactive,inactive
COc1cccc(N(CCCN2C(=O)c3cccc4cccc(c34)C2=O)C(=O)c2ccccc2C)c1,70% (active),20%,-7,86% (active),inactive,inactive,inactive,inactive
CCCCCCCN1CC[C@@H](CCCc2ccnc3ccc(OCCN4CCOCC4)cc23)[C@@H](CC)C1,3%,14%,0,89% (active),inactive,inactive,inactive,inactive
Cc1cccc2[nH]c(-c3cccc(-c4cccc(CNC(C)C)c4)c3)nc12,98% (active),29%,-4,102% (active),inactive,inactive,inactive,inactive
Cc1cc(N2CCCCC2)nc2ccc(NC(=O)c3cc(=O)c4ccccc4o3)cc12,19%,15%,-7,98% (active),inactive,inactive,inactive,inactive
O=S(=O)(Nc1ccc(CCN2CCC(N3CCCCC3)CC2)cc1)c1ccc(Cl)cc1,18%,23%,-1,101% (active),inactive,inactive,inactive,inactive
COc1ccc(N2CCN(CCCCNC(=O)c3ccc(NC(=O)c4ccc(Cl)c(Cl)c4)cc3)CC2)c(OC)c1,98% (active),23%,4,101% (active),inactive,inactive,inactive,inactive
CC(=O)COc1c(C2CCN(CCCCNC(=O)c3ccc(-c4ccc(C(F)(F)F)cc4)cc3)CC2)ccc2c1CCCC2,53% (active),100% (active),-7,99% (active),inactive,inactive,inactive,inactive
CN1CCC(NCc2ccc(-c3cccc(S(=O)(=O)NCCc4ccccn4)c3)cc2)CC1,-8%,42%,-1,84% (active),inactive,inactive,inactive,inactive
N#Cc1ccc(NC(=Nc2ccccc2Br)N(C2CCCCC2)C2CCCCC2)c(O)c1,96% (active),4%,4,99% (active),inactive,inactive,inactive,inactive
CN(C)CCNC(=O)c1ccc(-c2ccc3c(Nc4ccccc4)c(C(N)=O)cnc3c2)cc1,68% (active),9%,6,99% (active),inactive,inactive,inactive,inactive
CCCOC(=O)C1=C(C)NC2=C(C(=O)CC(c3ccc(OC)c(OC)c3)C2)C1c1cccc(O)c1 (stereo not given),99% (active),-10%,-2,100% (active),inactive,inactive,inactive,inactive
COc1ccc(Nc2cc(C)nc(Nc3ccc(NC(C)=O)cc3)n2)cc1,31%,16%,-1,98% (active),inactive,inactive,inactive,inactive
